In all, about 5,500 compounds went through this assay and about 2,000 (36%) were called active. Inconclusive results (about 18%) are left out. The list shows a part of the results. Unmarked numbers belong to inactive results. No stated cut-off is given here; in the data, active means normalized growth mostly below about 0.91 (no sharp cut-off); inconclusive means no clear call, values can overlap the other calls; inactive means mostly above about 0.92.
Assay: chemical genetic growth profiling, strain panel (AID 1159580);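 further: tested at 20 µM; growth read once vehicle control cultures reached saturation at 30 °C; 1 = growth at the plate median or of vehicle wells; lower values mean less growth of the strain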
Settings: S. cerevisiae deletion strains, growth OD

`CC(=O)O[C@@H]1CC[C@]2(C)C3CC[C@]4(C)C(=O)CCC4C3CC[C@H]2C1` (stereo partly specified) showed a normalized growth (locus YAL021C, strain ccr4, hits give low values) of 0.944, a normalized growth (locus YAL026C, strain drs2, hits give low values) of 0.967 and a normalized growth (locus YAL030W, strain snc1, hits give low values) of 1.01. The normalized growth (locus YBL061C, strain skt5, hits give low values) was 0.988, the normalized growth (locus YBR009C, strain hhf1, hits give low values) was 0.866 (active) and the normalized growth (locus YBR021W, strain FUR4, hits give low values) was 0.861. It also gave a normalized growth (locus YBR023C, strain chs3, hits give low values) of 0.98, a normalized growth (locus YBR171W, strain sec66, hits give low values) of 0.97 and a normalized growth (locus YBR229C, strain ROT2, hits give low values) of 0.934. The normalized growth (locus YBR231C, strain swc5, hits give low values) was 1.01, the normalized growth (locus YBR279W, strain paf1, hits give low values) was 1 and the normalized growth (locus YCL011C, strain gbp2, hits give low values) was 0.973. For the same molecule, the normalized growth (locus YCL016C, strain dcc1, hits give low values) was 1.02, the normalized growth (locus YCL029C, strain bik1, hits give low values) was 0.987 and the normalized growth (locus YCL061C, strain MRC1, hits give low values) was 0.979. For the same molecule, the normalized growth (locus YCL069W, strain vba3, hits give low values) was 0.96, the normalized growth (locus YCR088W, strain abp1, hits give low values) was 0.984 and the normalized growth (locus YDL005C, strain med2, hits give low values) was 1. The normalized growth (locus YDL035C, strain GPR1, hits give low values) was 0.85 (active), the normalized growth (locus YDL040C, strain nat1, hits give low values) was 0.982 and the normalized growth (locus YDL074C, strain BRE1, hits give low values) was 0.867. For the same molecule, the normalized growth (locus YDL101C, strain DUN1, hits give low values) was 0.964, the normalized growth (locus YDL185W, strain tfp1, hits give low values) was 0.981 and the normalized growth (locus YDL192W, strain arf1, hits give low values) was 0.937. The normalized growth (locus YDR001C, strain nth1, hits give low values) was 0.997, the normalized growth (locus YDR069C, strain doa4, hits give low values) was 0.969 and the normalized growth (locus YDR101C, strain arx1, hits give low values) was 0.995. The normalized growth (locus YDR137W, strain rgp1, hits give low values) was 0.876, the normalized growth (locus YDR150W, strain NUM1, hits give low values) was 0.992 and the normalized growth (locus YDR159W, strain sac3, hits give low values) was 0.931. For the same molecule, the normalized growth (locus YDR162C, strain NBP2, hits give low values) was 0.661 (active), the normalized growth (locus YDR195W, strain ref2) was 1.07 and the normalized growth (locus YDR297W, strain sur2, hits give low values) was 1.01. It also gave a normalized growth (locus YDR318W, strain mcm21, hits give low values) of 0.942, a normalized growth (locus YDR334W, strain swr1, hits give low values) of 0.972 and a normalized growth (locus YDR335W, strain msn5, hits give low values) of 0.995. The normalized growth (locus YDR388W, hits give low values) was 0.939, the normalized growth (locus YDR392W, strain spt3, hits give low values) was 0.929 and the normalized growth (locus YDR502C, strain sam2, hits give low values) was 0.883 (active). For the same molecule, the normalized growth (locus YEL003W, strain gim4, hits give low values) was 0.965, the normalized growth (locus YEL037C, strain rad23, hits give low values) was 0.985 and the normalized growth (locus YEL061C, strain CIN8 (second series), hits give low values) was 0.988. For the same molecule, the normalized growth (locus YEL061C, strain CIN8, hits give low values) was 0.983, the normalized growth (locus YER015W, strain faa2, hits give low values) was 0.996 and the normalized growth (locus YER016W, strain bim1, hits give low values) was 1.03. It also gave a normalized growth (locus YER110C, hits give low values) of 0.996, a normalized growth (locus YER111C, strain swi4, hits give low values) of 0.986 and a normalized growth (locus YER155C, strain BEM2 (second series), hits give low values) of 0.992. The normalized growth (locus YER155C, strain BEM2, hits give low values) was 1.01, the normalized growth (locus YER167W, strain BCK2, hits give low values) was 0.947 and the normalized growth (locus YFR010W, strain ubp6, hits give low values) was 0.972. It also gave a normalized growth (locus YGL078C, strain dbp3, hits give low values) of 0.948, a normalized growth (locus YGL086W, strain mad1, hits give low values) of 0.987 and a normalized growth (locus YGL167C, strain pmr1, hits give low values) of 0.999. The normalized growth (locus YGL173C, strain kem1, hits give low values) was 0.953, the normalized growth (locus YGL227W, strain vid30, hits give low values) was 0.989 and the normalized growth (locus YGL240W, strain doc1, hits give low values) was 0.985. For the same molecule, the normalized growth (locus YGL248W, strain PDE1, hits give low values) was 0.959, the normalized growth (locus YGL253W, strain hxk2, hits give low values) was 0.966 and the normalized growth (locus YGR135W, strain pre9, hits give low values) was 0.876 (active). For the same molecule, the normalized growth (locus YGR252W, strain gcn5, hits give low values) was 0.83, the normalized growth (locus YHR013C, strain ard1, hits give low values) was 1.05 and the normalized growth (locus YHR027C, strain rpn1, hits give low values) was 0.977. The normalized growth (locus YHR030C, strain SLT2, hits give low values) was 0.999, the normalized growth (locus YHR079C, strain IRE1 (second series), hits give low values) was 0.987 and the normalized growth (locus YHR094C, strain hxt1, hits give low values) was 0.978. It also gave a normalized growth (locus YHR129C, strain ARP1, hits give low values) of 0.974, a normalized growth (locus YHR142W, strain chs7, hits give low values) of 0.943 and a normalized growth (locus YHR200W, strain rpn10, hits give low values) of 0.978. The normalized growth (locus YIL066C, strain RNR3, hits give low values) was 0.852 (active), the normalized growth (locus YIL073C, strain SPO22, hits give low values) was 0.872 and the normalized growth (locus YIL125W, strain kgd1, hits give low values) was 0.981. It also gave a normalized growth (locus YIR030C, strain dcg1, hits give low values) of 0.967, a normalized growth (locus YJL092W, strain hpr5, hits give low values) of 0.986 and a normalized growth (locus YJL095W, strain BCK1 (second series), hits give low values) of 0.949. The normalized growth (locus YJL095W, strain BCK1, hits give low values) was 0.828, the normalized growth (locus YJL115W, strain asf1, hits give low values) was 0.991 and the normalized growth (locus YJL129C, strain trk1, hits give low values) was 0.942. It also gave a normalized growth (locus YJL134W, strain LCB3, hits give low values) of 0.951, a normalized growth (locus YJL154C, strain vps35, hits give low values) of 0.988 and a normalized growth (locus YJL164C, strain tpk1, hits give low values) of 0.949. It also gave a normalized growth (locus YJL166W, strain qcr8, hits give low values) of 0.922, a normalized growth (locus YJL168C, strain set2, hits give low values) of 0.995 and a normalized growth (locus YJL187C, strain SWE1 (second series), hits give low values) of 0.955. The normalized growth (locus YJR043C, strain POL32, hits give low values) was 0.962, the normalized growth (locus YJR075W, strain HOC1, hits give low values) was 0.982 and the normalized growth (locus YKL009W, strain mrt4, hits give low values) was 0.941. The normalized growth (locus YKL068W, hits give low values) was 0.979, the normalized growth (locus YKL085W, strain MDH1 (second series), hits give low values) was 0.954 and the normalized growth (locus YKL085W, strain MDH1, hits give low values) was 0.954. The normalized growth (locus YKL160W, strain elf1, hits give low values) was 1.03, the normalized growth (locus YKL190W, strain CNB1, hits give low values) was 0.973 and the normalized growth (locus YKR001C, strain vps1, hits give low values) was 0.984. For the same molecule, the normalized growth (locus YKR026C, strain gcn3, hits give low values) was 0.982, the normalized growth (locus YKR091W, strain srl3, hits give low values) was 0.989 and the normalized growth (locus YLL001W, strain dnm1, hits give low values) was 0.974. For the same molecule, the normalized growth (locus YLL026W, hits give low values) was 0.999, the normalized growth (locus YLL041C, strain sdh2, hits give low values) was 0.986 and the normalized growth (locus YLR027C, strain aat2, hits give low values) was 0.962. It also gave a normalized growth (locus YLR039C, strain RIC1, hits give low values) of 0.772, a normalized growth (locus YLR058C, strain SHM2, hits give low values) of 0.96 and a normalized growth (locus YLR102C, strain apc9, hits give low values) of 0.991. For the same molecule, the normalized growth (locus YLR221C, strain rsa3, hits give low values) was 0.91, the normalized growth (locus YLR258W, strain gsy2, hits give low values) was 0.974 and the normalized growth (locus YLR262C, strain YPT6 (second series), hits give low values) was 0.725 (active). The normalized growth (locus YLR262C, strain YPT6, hits give low values) was 0.672, the normalized growth (locus YLR268W, strain sec22, hits give low values) was 0.979 and the normalized growth (locus YLR320W, strain mms22, hits give low values) was 0.868 (active). It also gave a normalized growth (locus YLR330W, strain CHS5, hits give low values) of 0.933, a normalized growth (locus YLR342W, strain FKS1 (second series), hits give low values) of 0.804 and a normalized growth (locus YLR342W, strain FKS1, hits give low values) of 0.962. For the same molecule, the normalized growth (locus YLR357W, strain rsc2, hits give low values) was 1.02, the normalized growth (locus YLR370C, strain arc18, hits give low values) was 1.02 and the normalized growth (locus YLR371W, strain rom2, hits give low values) was 0.992. For the same molecule, the normalized growth (locus YLR384C, strain iki3, hits give low values) was 1.02, the normalized growth (locus YLR418C, strain cdc73, hits give low values) was 0.843 and the normalized growth (locus YML016C, strain PPZ1, hits give low values) was 0.969. For the same molecule, the normalized growth (locus YML032C, strain rad52, hits give low values) was 0.885 (active), the normalized growth (locus YML120C, strain ndi1, hits give low values) was 0.943 and the normalized growth (locus YML124C, strain tub3, hits give low values) was 1. It also gave a normalized growth (locus YMR058W, strain fet3, hits give low values) of 0.95, a normalized growth (locus YMR078C, strain ctf18, hits give low values) of 1 and a normalized growth (locus YMR125W, strain sto1, hits give low values) of 1. For the same molecule, the normalized growth (locus YMR129W, hits give low values) was 1, the normalized growth (locus YMR205C, strain PFK2, hits give low values) was 0.867 (active) and the normalized growth (locus YMR223W, strain ubp8, hits give low values) was 0.916. It also gave a normalized growth (locus YMR231W, strain pep5, hits give low values) of 0.993, a normalized growth (locus YMR307W, strain GAS1, hits give low values) of 0.797 and a normalized growth (locus YNL067W, strain RPL9B, hits give low values) of 1. For the same molecule, the normalized growth (locus YNL071W, strain lat1, hits give low values) was 0.949, the normalized growth (locus YNL209W, strain ssb2, hits give low values) was 0.989 and the normalized growth (locus YNL233W, strain BNI4, hits give low values) was 0.941. It also gave a normalized growth (locus YNL248C, strain rpa49, hits give low values) of 0.963, a normalized growth (locus YNL250W, strain rad50, hits give low values) of 0.963 and a normalized growth (locus YNL271C, strain bni1, hits give low values) of 0.979. The normalized growth (locus YNL298W, strain CLA4, hits give low values) was 0.913, the normalized growth (locus YNL307C, strain MCK1, hits give low values) was 0.848 (active) and the normalized growth (locus YNL322C, strain KRE1 (second series), hits give low values) was 1.02. For the same molecule, the normalized growth (locus YNR049C, strain mso1, hits give low values) was 1.01, the normalized growth (locus YNR052C, strain pop2, hits give low values) was 0.877 (active) and the normalized growth (locus YOL012C, strain htz1) was 1.51. For the same molecule, the normalized growth (locus YOL147C, strain pex11, hits give low values) was 0.865 (active), the normalized growth (locus YOR001W, strain rrp6, hits give low values) was 0.891 (active) and the normalized growth (locus YOR061W, strain CKA2, hits give low values) was 0.942. It also gave a normalized growth (locus YOR069W, strain VPS5, hits give low values) of 0.977, a normalized growth (locus YOR070C, strain gyp1, hits give low values) of 1 and a normalized growth (locus YOR080W, strain dia2, hits give low values) of 1.01. The normalized growth (locus YOR083W, strain WHI5, hits give low values) was 0.975, the normalized growth (locus YOR106W, strain vam3, hits give low values) was 0.978 and the normalized growth (locus YOR136W, strain idh2, hits give low values) was 0.998. For the same molecule, the normalized growth (locus YOR144C, strain elg1, hits give low values) was 1, the normalized growth (locus YOR184W, strain ser1, hits give low values) was 0.713 (active) and the normalized growth (locus YOR265W, strain rbl2, hits give low values) was 0.983. The normalized growth (locus YOR270C, strain vph1, hits give low values) was 0.72 (active), the normalized growth (locus YOR290C, strain snf2, hits give low values) was 0.958 and the normalized growth (locus YOR316C, strain cot1, hits give low values) was 0.986. It also gave a normalized growth (locus YPL051W, strain arl3, hits give low values) of 1, a normalized growth (locus YPL078C, strain atp4, hits give low values) of 0.964 and a normalized growth (locus YPL106C, strain sse1, hits give low values) of 1.03. It also gave a normalized growth (locus YPL240C, strain hsp82, hits give low values) of 0.99, a normalized growth (locus YPL241C, strain CIN2, hits give low values) of 0.985 and a normalized growth (locus YPR119W, strain clb2, hits give low values) of 0.994. It also gave a normalized growth (locus YPR141C, strain kar3, hits give low values) of 0.991, a normalized growth (locus YPR163C, strain tif3, hits give low values) of 0.981 and a normalized growth (locus YPR167C, strain met16, hits give low values) of 0.942. For the same molecule, the normalized growth (strain wtn01, hits give low values) was 1.01.

Reference: PubChem BioAssay AID1159580 (chemical genetic matrix, 2015)
